The values below come from publication PMC7862700, “An all-to-all approach to the identification of sequence-specific readers for epigenetic DNA modifications on cytosine”.

What all share (test): DAPPL (digital affinity profiling via proximity ligation, sequencing); 10 mM Tris-HCl pH 7.5, 50 mM NaCl, 1 mM DTT, 4% glycerol, room temperature, 30 min; GST-TFs on glutathione beads, 16-mer random dsDNA library, 0.1% formaldehyde crosslink after washing; high values mean tight binding
For one assay, the target named is T1, FLI1 (Homo sapiens, UniProt Q01543 1-452).
T1 sequence: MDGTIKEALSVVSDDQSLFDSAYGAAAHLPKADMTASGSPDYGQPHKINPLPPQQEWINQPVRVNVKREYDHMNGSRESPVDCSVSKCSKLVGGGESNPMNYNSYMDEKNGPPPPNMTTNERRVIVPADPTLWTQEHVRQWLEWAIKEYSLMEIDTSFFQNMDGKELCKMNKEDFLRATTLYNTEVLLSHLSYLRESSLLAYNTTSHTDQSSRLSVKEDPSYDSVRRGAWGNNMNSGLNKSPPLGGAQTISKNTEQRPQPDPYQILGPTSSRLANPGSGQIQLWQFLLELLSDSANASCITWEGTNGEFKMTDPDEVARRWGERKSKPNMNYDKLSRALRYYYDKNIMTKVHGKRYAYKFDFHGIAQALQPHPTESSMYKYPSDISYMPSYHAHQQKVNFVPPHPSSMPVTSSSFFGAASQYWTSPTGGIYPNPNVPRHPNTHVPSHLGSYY
The following applies: protein: recombinant; tags: N-terminal GST; dsDNA, one strand shown. The essentials:
(§1)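 A tag-only sample was pooled with DNA-barcoded human transcription factors that had been expressed in yeast as GST fusions and captured on glutathione beads. The pools were incubated for 30 min at room temperature with 200 nmole of a random double-stranded 16-mer DNA library in Tris/NaCl/DTT/glycerol buffer, then washed, crosslinked with 0.1% formaldehyde, proximity-ligated (BsaI/T4 ligase, 1 h, 37 °C), PCR-amplified and sequenced on an Illumina NextSeq500. Binding signal is each hexamer's read frequency for a factor divided by its frequency for the tag-only sample.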

A further assay concerns the target T2, ELK1 (Homo sapiens, UniProt P19419 1-428).
T2 sequence: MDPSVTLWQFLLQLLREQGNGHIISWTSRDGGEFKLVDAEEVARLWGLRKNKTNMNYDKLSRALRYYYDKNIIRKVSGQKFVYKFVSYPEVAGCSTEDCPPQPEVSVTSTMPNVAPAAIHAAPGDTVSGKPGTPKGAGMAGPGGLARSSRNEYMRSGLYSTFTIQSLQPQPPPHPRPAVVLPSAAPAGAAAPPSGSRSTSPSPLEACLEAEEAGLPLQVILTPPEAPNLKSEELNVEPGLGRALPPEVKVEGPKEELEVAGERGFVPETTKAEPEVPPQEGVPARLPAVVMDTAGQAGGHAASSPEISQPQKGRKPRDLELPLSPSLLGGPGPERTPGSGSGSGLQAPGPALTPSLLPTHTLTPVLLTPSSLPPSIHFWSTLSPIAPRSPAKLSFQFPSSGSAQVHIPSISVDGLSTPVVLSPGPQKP
The following applies: protein: recombinant; tags: N-terminal GST; dsDNA, one strand shown. The essentials: as §1

Another assay deals with T3, GABPA (Homo sapiens, UniProt Q06546 1-454).
T3 sequence: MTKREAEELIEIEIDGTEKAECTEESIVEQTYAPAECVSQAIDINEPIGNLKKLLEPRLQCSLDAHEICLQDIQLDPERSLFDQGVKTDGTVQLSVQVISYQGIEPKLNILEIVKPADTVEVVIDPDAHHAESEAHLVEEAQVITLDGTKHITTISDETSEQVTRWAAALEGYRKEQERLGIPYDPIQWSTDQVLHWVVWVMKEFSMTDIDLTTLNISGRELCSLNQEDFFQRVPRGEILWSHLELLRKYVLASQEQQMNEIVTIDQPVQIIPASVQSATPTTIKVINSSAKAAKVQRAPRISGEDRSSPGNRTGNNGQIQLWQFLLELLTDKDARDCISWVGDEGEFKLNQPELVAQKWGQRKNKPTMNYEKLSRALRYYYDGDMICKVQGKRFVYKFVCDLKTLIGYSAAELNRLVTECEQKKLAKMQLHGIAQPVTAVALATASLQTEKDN
The following applies: protein: recombinant; tags: N-terminal GST; dsDNA, one strand shown. The essentials: as §1

In a further assay the target is T4, ERG (Homo sapiens, UniProt P11308 1-479).
T4 sequence: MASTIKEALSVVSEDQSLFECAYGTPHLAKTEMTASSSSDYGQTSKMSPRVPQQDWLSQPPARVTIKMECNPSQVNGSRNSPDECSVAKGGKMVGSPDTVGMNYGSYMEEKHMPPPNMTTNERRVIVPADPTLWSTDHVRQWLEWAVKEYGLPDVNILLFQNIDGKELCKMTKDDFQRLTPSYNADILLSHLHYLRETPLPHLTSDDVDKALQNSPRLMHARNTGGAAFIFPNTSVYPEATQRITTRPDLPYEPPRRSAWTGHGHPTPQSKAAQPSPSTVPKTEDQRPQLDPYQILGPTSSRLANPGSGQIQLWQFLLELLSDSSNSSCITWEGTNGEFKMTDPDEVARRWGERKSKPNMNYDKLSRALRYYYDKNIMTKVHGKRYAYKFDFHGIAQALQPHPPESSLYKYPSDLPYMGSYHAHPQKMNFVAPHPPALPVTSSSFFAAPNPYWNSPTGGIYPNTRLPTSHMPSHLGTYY
Particulars: protein: recombinant; tags: N-terminal GST; dsDNA, one strand shown. The essentials:
as §1

A further assay has as its target ELF1 (Homo sapiens, UniProt P32519 1-619). Particulars: protein: recombinant; tags: N-terminal GST; dsDNA, one strand shown. The essentials:
as §1

The target of another assay is T5, EHF (Homo sapiens, UniProt Q9NZC4 1-300).
T5 sequence: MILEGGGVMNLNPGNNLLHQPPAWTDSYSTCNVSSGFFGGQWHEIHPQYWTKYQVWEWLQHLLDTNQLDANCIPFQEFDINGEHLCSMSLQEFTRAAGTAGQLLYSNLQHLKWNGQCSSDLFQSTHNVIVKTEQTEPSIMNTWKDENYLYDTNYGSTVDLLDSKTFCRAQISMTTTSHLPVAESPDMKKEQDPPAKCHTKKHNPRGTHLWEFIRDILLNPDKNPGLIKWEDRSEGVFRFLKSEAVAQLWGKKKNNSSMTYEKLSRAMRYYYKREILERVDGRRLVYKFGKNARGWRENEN
The following applies: protein: recombinant; tags: N-terminal GST; dsDNA, one strand shown. Put shortly:
as §1

The target in another assay is SPI1 (Homo sapiens, UniProt P17947 1-270). Particulars: protein: recombinant; tags: N-terminal GST; dsDNA, one strand shown. The essentials: as §1
A further assay has as its target SPIB (Homo sapiens, UniProt Q01892 1-262). The following applies: protein: recombinant; tags: N-terminal GST; dsDNA, one strand shown. The essentials: as §1
For a further assay, the target named is T6, ELK3 (Homo sapiens, UniProt P41970 1-407).
T6 sequence: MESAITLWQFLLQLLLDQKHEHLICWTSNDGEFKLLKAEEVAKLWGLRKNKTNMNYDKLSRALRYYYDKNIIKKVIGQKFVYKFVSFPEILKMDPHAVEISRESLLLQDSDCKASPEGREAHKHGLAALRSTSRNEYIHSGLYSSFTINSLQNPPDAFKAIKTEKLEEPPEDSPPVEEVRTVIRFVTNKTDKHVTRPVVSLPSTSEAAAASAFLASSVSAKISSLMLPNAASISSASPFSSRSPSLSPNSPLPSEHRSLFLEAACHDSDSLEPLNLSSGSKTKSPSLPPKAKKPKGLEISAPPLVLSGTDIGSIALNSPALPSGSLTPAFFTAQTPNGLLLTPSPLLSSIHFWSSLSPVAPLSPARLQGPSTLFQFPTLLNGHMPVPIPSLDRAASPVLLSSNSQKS
Particulars: protein: recombinant; tags: N-terminal GST; dsDNA, one strand shown. The essentials:
as §1

The target in the next assay is T7, FEV (Homo sapiens, UniProt Q99581 1-238).
T7 sequence: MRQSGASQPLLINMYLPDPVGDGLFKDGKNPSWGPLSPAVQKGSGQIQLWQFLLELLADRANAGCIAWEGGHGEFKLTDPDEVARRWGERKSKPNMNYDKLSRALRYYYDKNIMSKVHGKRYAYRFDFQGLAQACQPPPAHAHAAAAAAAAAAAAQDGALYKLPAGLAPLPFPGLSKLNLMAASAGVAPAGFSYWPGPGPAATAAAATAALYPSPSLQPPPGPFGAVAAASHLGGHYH
Particulars: protein: recombinant; tags: N-terminal GST; dsDNA, one strand shown. Put shortly:
as §1

For a further assay, the target named is ETV5 (Homo sapiens, UniProt P41161 1-510). Particulars: protein: recombinant; tags: N-terminal GST; dsDNA, one strand shown. Put shortly: as §1
The next assay addresses HSF1 (Homo sapiens, UniProt Q00613 1-529). Particulars: protein: recombinant; tags: N-terminal GST; chain copies: 3; dsDNA, one strand shown. The essentials:
as §1

In the next assay the target is T8, SPIC (Homo sapiens, UniProt Q8N5J4 1-248).
T8 sequence: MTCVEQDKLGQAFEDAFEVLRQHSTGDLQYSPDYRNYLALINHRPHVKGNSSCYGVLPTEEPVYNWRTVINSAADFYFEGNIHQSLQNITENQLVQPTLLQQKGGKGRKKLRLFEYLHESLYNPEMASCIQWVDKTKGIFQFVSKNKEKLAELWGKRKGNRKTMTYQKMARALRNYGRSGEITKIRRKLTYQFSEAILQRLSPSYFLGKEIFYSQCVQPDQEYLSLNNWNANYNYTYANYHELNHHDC
The following applies: protein: recombinant; tags: N-terminal GST; dsDNA, one strand shown. The essentials: as §1

Another assay has as its target ELF4 (Homo sapiens, UniProt Q99607 1-663). The following applies: protein: recombinant; tags: N-terminal GST; dsDNA, one strand shown. Put shortly:
as §1

The target in another assay is T9, ELK4 (Homo sapiens, UniProt P28324-2 1-405).
T9 sequence: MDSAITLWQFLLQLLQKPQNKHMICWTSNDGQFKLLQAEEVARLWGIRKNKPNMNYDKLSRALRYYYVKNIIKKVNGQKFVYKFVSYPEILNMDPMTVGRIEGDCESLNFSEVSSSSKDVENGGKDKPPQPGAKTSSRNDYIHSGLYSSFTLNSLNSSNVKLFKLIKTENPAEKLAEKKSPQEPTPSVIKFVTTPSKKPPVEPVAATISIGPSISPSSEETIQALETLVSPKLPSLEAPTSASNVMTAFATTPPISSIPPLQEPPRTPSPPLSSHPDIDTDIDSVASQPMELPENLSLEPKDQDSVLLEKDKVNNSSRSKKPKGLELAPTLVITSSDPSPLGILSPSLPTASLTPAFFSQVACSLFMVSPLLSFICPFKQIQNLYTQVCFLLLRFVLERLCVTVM
The following applies: protein: recombinant; tags: N-terminal GST; dsDNA, one strand shown. The essentials:
as §1

The target of the next assay is T10, ETV2 (Homo sapiens, UniProt O00321 1-342).
T10 sequence: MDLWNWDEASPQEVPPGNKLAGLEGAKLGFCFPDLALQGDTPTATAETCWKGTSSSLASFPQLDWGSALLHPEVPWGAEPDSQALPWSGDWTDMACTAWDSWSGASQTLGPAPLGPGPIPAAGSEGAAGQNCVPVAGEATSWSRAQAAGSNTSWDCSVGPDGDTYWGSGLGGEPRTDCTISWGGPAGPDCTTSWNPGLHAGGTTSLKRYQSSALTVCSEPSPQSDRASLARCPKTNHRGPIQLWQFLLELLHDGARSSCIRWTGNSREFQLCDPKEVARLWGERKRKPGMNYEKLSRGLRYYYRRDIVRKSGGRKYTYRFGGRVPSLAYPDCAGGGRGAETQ
The following applies: protein: recombinant; tags: N-terminal GST; dsDNA, one strand shown. The essentials:
as §1

The next assay addresses T11, ELF3 (Homo sapiens, UniProt P78545 1-371).
T11 sequence: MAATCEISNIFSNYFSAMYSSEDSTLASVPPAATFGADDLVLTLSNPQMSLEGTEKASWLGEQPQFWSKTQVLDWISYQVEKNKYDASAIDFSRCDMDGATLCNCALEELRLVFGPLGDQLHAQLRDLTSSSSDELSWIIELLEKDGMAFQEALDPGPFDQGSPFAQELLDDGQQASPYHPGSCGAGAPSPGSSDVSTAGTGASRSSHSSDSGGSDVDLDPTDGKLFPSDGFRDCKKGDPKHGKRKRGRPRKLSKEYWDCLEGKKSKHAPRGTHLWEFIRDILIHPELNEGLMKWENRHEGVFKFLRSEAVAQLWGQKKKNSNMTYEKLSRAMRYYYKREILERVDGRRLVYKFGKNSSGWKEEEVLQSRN
Particulars: protein: recombinant; tags: N-terminal GST; dsDNA, one strand shown. Put shortly: as §1

Another assay deals with CRX (Homo sapiens, UniProt O43186 1-299). Particulars: protein: recombinant; tags: N-terminal GST; dsDNA, one strand shown. The essentials: as §1
The target of a further assay is ETV1 (Homo sapiens, UniProt P50549 1-477). The following applies: protein: recombinant; tags: N-terminal GST; dsDNA, one strand shown. Put shortly:
as §1

Sequence of ETV5 (P41161 whole entry): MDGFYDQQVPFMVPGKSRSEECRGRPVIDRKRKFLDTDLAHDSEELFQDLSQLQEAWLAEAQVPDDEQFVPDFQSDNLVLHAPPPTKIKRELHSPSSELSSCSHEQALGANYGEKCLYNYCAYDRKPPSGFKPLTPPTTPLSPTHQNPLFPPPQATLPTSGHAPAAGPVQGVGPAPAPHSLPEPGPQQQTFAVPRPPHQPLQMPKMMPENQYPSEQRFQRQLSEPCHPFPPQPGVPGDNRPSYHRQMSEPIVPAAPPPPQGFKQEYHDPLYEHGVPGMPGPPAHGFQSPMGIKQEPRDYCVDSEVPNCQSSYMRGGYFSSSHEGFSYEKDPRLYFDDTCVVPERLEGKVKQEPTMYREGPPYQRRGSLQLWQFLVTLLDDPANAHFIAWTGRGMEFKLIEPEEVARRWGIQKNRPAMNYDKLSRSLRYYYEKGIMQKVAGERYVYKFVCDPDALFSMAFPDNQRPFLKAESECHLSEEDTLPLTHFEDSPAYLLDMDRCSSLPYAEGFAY
Sequence of ELF1 (P32519 whole entry): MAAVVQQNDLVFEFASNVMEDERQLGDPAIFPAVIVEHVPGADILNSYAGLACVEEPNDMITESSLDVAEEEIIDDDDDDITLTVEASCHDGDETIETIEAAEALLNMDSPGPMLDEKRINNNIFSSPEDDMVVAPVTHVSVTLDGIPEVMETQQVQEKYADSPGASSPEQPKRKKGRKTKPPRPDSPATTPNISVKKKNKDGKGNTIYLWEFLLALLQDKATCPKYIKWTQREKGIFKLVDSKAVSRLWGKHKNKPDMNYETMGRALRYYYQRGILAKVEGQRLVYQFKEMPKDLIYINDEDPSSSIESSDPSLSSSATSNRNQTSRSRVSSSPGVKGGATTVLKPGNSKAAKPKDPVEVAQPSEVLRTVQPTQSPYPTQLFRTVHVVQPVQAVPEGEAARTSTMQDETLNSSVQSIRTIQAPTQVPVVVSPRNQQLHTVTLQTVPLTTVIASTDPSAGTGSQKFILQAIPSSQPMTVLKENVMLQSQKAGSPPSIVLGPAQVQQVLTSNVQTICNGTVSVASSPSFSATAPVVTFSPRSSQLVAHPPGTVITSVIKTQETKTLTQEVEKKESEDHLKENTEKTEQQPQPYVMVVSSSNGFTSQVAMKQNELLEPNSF
Sequence of ELF4 (Q99607 whole entry): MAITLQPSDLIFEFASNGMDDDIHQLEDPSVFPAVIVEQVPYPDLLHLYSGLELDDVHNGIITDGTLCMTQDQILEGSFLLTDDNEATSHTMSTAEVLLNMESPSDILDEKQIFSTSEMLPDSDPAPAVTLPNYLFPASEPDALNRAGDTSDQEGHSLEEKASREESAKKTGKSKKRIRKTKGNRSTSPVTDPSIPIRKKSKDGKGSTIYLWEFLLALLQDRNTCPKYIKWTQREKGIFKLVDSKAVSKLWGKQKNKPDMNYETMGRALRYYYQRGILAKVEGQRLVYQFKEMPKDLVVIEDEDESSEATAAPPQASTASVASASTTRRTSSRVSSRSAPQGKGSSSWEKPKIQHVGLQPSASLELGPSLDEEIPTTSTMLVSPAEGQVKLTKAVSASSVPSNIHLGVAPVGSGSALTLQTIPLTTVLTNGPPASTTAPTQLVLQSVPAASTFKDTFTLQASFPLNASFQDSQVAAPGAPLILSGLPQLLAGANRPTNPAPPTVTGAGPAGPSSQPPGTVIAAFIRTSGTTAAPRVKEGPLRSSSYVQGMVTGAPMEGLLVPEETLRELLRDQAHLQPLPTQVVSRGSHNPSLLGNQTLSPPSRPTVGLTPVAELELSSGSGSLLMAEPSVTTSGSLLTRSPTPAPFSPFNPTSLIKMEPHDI
Sequence of ETV1 (P50549 whole entry): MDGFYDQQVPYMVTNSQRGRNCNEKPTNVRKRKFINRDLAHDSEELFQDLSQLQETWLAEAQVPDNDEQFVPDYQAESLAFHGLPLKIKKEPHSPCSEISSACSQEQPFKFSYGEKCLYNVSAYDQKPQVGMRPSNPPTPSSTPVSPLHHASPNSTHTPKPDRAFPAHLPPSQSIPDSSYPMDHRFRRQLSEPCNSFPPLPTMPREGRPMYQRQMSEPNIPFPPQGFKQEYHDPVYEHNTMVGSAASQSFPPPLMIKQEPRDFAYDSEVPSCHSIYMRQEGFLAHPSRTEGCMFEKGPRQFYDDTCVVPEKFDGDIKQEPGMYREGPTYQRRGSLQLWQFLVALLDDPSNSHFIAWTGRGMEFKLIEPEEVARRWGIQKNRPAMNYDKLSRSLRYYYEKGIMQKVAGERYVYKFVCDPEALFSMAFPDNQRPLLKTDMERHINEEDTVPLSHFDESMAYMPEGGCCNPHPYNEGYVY
Sequence of HSF1 (Q00613 whole entry): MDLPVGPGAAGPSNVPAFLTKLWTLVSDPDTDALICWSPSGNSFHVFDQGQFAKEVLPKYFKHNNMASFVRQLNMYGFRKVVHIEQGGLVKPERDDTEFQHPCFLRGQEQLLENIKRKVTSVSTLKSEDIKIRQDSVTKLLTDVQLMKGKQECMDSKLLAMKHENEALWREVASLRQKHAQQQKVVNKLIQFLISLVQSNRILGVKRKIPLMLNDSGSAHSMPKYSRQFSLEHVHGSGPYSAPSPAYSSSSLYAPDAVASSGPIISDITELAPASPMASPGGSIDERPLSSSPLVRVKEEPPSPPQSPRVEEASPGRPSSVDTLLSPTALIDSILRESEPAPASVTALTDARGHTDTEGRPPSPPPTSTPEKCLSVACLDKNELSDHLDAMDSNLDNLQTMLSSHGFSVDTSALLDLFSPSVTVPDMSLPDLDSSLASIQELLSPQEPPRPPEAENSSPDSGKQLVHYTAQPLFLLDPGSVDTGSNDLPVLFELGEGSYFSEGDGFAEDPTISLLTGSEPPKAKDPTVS
Sequence of CRX (O43186 whole entry): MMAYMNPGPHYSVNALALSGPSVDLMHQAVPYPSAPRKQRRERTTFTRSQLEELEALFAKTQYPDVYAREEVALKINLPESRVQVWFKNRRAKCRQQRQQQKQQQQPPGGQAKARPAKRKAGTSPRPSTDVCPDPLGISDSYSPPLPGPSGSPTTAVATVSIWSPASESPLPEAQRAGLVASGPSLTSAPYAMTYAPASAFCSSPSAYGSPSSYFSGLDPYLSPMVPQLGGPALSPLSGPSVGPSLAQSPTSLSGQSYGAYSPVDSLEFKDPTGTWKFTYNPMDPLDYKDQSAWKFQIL
Sequence of SPIB (Q01892 whole entry): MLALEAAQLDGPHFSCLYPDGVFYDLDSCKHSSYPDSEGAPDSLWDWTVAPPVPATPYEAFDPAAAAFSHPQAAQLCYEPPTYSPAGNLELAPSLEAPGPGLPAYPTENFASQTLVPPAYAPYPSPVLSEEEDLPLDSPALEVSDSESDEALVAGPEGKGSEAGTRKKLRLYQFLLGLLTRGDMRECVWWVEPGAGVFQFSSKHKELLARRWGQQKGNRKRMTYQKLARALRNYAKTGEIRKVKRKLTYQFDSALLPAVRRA

With AAGAAT, the binding signal in the assay with FLI1 was 1.13 fold enrichment (6-mer frequency, TF over GST control); in the assay with ELK1 it was 1.17 fold enrichment (6-mer frequency, TF over GST control); with GABPA, 1.13 fold enrichment (6-mer frequency, TF over GST control); with ERG, 1.15 fold enrichment (6-mer frequency, TF over GST control); with ELF1 it was 1.11 fold enrichment (6-mer frequency, TF over GST control); with EHF, 1.14 fold enrichment (6-mer frequency, TF over GST control). Moreover, the binding signal with SPI1 is 1.18 fold enrichment (6-mer frequency, TF over GST control); with SPIB, 1.14 fold enrichment (6-mer frequency, TF over GST control); with ELK3 it was 1.1 fold enrichment (6-mer frequency, TF over GST control); with FEV, 1.09 fold enrichment (6-mer frequency, TF over GST control); in the assay with ETV5 it was 1.11 fold enrichment (6-mer frequency, TF over GST control); in the assay with HSF1 it was 1.83 fold enrichment (6-mer frequency, TF over GST control). The binding signal is 1.08 fold enrichment (6-mer frequency, TF over GST control) with SPIC; 1.24 fold enrichment (6-mer frequency, TF over GST control) with ELF4; 1.09 fold enrichment (6-mer frequency, TF over GST control) with ELK4; 1.12 fold enrichment (6-mer frequency, TF over GST control) in the assay with ETV2; 1.17 fold enrichment (6-mer frequency, TF over GST control) with ELF3; 1.43 fold enrichment (6-mer frequency, TF over GST control) in the assay with CRX. Also, the binding signal in the assay with ETV1 was 1.15 fold enrichment (6-mer frequency, TF over GST control).
